Results on 20 molecules are retold here after PubChem BioAssay (NCI).

Test [1] is described as follows: NCI Yeast Anticancer Drug Screen. Data for the rad50 strain (AID 155).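 Also: 0% = growth of vehicle-only cultures of the same strain.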 The conditions noted are these: S. cerevisiae rad50 strain growth inhibition; at 50.0 µM; hits give high values. In a few lines: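 Readout: growth inhibition relative to vehicle-treated cultures. Compound exposure was carried out in a genetically defined yeast strain deficient in DNA damage repair.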

The nature of test [2]: NCI Yeast Anticancer Drug Screen. Data for the mec2-1 strain (AID 157). The following applies: S. cerevisiae mec2-1 strain, at 50.0 µM, hits give high values. In short, it runs like this: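 mec2-1 yeast strain, carrying an alteration in DNA damage repair or cell cycle control, was exposed to compounds; growth inhibition was measured relative to vehicle-treated controls.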
The nature of test [3]: NCI Yeast Anticancer Drug Screen. Data for the sgs1 mgt1 strain (AID 161).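 Also: 0% = growth of cultures given vehicle only.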 The following applies: S. cerevisiae sgs1 mgt1 strain, at 50.0 µM, hits give high values. In short, it runs like this:
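Growth of a repair-deficient yeast mutant was monitored after compound treatment and expressed as inhibition relative to vehicle-treated cultures.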

A short description of test [4]: NCI Yeast Anticancer Drug Screen. Data for the cln2 rad14 strain (AID 165).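 Also: 0% = growth equal to vehicle treated cultures.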 The following applies: S. cerevisiae cln2 rad14 strain, at 50.0 µM, hits give high values. In a few lines: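 Yeast carrying cln2 and rad14 alterations (cell cycle control and DNA damage repair) were exposed to compounds. Growth inhibition was measured against vehicle-treated controls.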
A short description of test [5]: NCI Yeast Anticancer Drug Screen. Data for the bub3 strain (AID 167). The conditions noted are these: S. cerevisiae bub3 mutant strain, at 50.0 µM, hits give high values. In a few lines: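 Readout: yeast growth inhibition, expressed relative to vehicle-only wells. The test organism is a mutant strain from a panel with lesions in DNA repair or checkpoint genes.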
Test [6] can be described thus: NCI Yeast Anticancer Drug Screen. Data for the mlh1 rad18 strain (AID 175). The conditions noted are these: S. cerevisiae mlh1 rad18 strain growth inhibition; at 50.0 µM; hits give high values. In short, it runs like this:
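Growth inhibition of the yeast strain was measured after compound exposure and expressed relative to vehicle-treated controls. The strain carries defined defects in DNA damage repair.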

Molecules are shown by their SMILES. About 79,000 compounds went through this panel and 15% of them were active in at least one assay; those are over-represented in the sample as a whole. Unmarked numbers belong to inactive results. Activity calls are given as the source filed them. Rule as the data show it: active = growth inhibition above about 70%; inactive = the rest.

Regarding `CCOC(=O)C1CC=CCC1C(=O)OCC` (stereo not given), the growth inhibition in test [1] was -5.25%; in test [2] it was -7.5%; in test [3], 0.5%; in test [4], 2.55%; in test [5] it was 1.3%; in test [6] it was -19.5%.

In the case of `Nc1ccc(N)c(Cl)c1`, the growth inhibition in test [1] is -19.4%; in test [2], -15.8%; in test [3], -19.8%; in test [4], 14.7%; in test [5] it was -7.3%; in test [6], -2.85%.

For the molecule `OC1(CCC2OCCO2)c2ccccc2-c2ccccc21`, the growth inhibition is -3.9% in test [1]; 7.05% in test [2]; 7.85% in test [3]; 25.4% in test [4]; 15.8% in test [5]; 2.85% in test [6].

On to `C1=CC(=C(c2ccccc2)c2ccccc2)C=C1`, for which the growth inhibition was -17.1% in test [1]; -16.9% in test [2]; -4.5% in test [3]; -19.2% in test [4]; -2.75% in test [5]; -1.9% in test [6].

For the molecule `CCC/C(=N/O)C(=O)OCC`, the growth inhibition in test [1] was -3.4%; in test [2], 14.9%; in test [3], 6.4%; in test [4] it was 6.25%; in test [5] it was 4.4%; in test [6], -4.6%.

`CN(c1ccccc1Cl)S(=O)(=O)c1ccc([N+](=O)[O-])cc1`: the growth inhibition is -14.2% in test [1]; -45.9% in test [2]; 12.2% in test [3]; 3.9% in test [4]; 26.4% in test [5]; -2.25% in test [6].

For the molecule `CNn1c(-c2ccc(C)cc2)n[nH]c1=O`, the growth inhibition in test [1] is 8.95%; in test [2], 0.25%; in test [3], -5.95%; in test [4] it was 4.15%; in test [5], 18.7%; in test [6], 19.9%.

Consider `Cc1ccc(NC(=O)c2ccccc2N)cc1`, for which the growth inhibition was -0.9% in test [1]; -8.5% in test [2]; -0.95% in test [3]; -16.8% in test [4]; -12.4% in test [5]; 18% in test [6].

As to `CC(NC1=CC(=O)c2cccnc2C1=O)C(O)c1ccccc1` (stereo not given), the growth inhibition in test [1] was 82.8% (active); in test [2], 80.8% (active); in test [3], 72.1% (active); in test [4] it was 27.5%; in test [5] it was 64.2%; in test [6] it was 71.3% (active).

In the case of `CN(C)CC1=C(O)c2ccccc2C(=O)C1=O`, the growth inhibition in test [1] is -0.25%; in test [2], -1.2%; in test [3], 1.1%; in test [4] it was 13.7%; in test [5] it was 31.6%; in test [6], -4.2%.

For `Nc1nc2c(C(=O)N3CCCC3)nnn2c2cccc(Cl)c12`, the growth inhibition is -4.45% in test [1]; -11.7% in test [2]; 17% in test [3]; 18.3% in test [4]; 9.9% in test [5]; 0.05% in test [6].

Regarding `COc1cc(CNCCO)cc(OC)c1`, the growth inhibition is 22.2% in test [1]; 8.8% in test [2]; -1.35% in test [3]; -15.1% in test [4]; 19.6% in test [5]; 13% in test [6].

Regarding `Clc1ccc(-c2nc3ccccc3cc2N2CCCCC2)cc1`, the growth inhibition in test [1] was 26.4%; in test [2] it was 1.45%; in test [3], 12.3%; in test [4], -38.5%; in test [5] it was -1.15%; in test [6] it was -7.7%.

With `c1ccc(O[Si](Oc2ccccc2)(Oc2ccccc2)Oc2ccccc2)cc1`, the growth inhibition in test [1] is 5.65%; in test [2] it was -18.7%; in test [3], 5.5%; in test [4] it was 5.1%; in test [5] it was -7.3%; in test [6], 6.05%.

As to `O=C1ON=C2C3CC4CC12CC1(C3)C(=O)ON=C41`, the growth inhibition was -3.05% in test [1]; -6.45% in test [2]; -3.8% in test [3]; -1.9% in test [4]; -12.1% in test [5]; -19.8% in test [6].

On to `O/N=C1/COC(C(F)(F)F)(C(F)(F)F)C1`, for which the growth inhibition in test [1] is -14.3%; in test [2] it was -25.4%; in test [3], -16.9%; in test [4], -38.2%; in test [5] it was -5.7%; in test [6], -45.5%.

Regarding `O=C(O)c1ccccc1-c1ccccc1C(=O)Nc1ccc2c(c1)[nH]c(=O)c1ccccc12`, the growth inhibition was -13.8% in test [1]; -3.85% in test [2]; -21.8% in test [3]; 46.9% in test [4]; -15.8% in test [5]; -22.3% in test [6].

With `Cc1c(C(=N)N)oc2ccccc12`, the growth inhibition in test [1] was 6.3%; in test [2], 0.05%; in test [3], 0.4%; in test [4] it was -31.5%; in test [5], -4.15%; in test [6], 3.95%.

For `COc1ccc2ccc3nonc3c2c1`, the growth inhibition was 17.1% in test [1]; 4.7% in test [2]; 9% in test [3]; -40.5% in test [4]; 6.4% in test [5]; 1.45% in test [6].

`NC(=O)N/N=C/c1ccc([N+](=O)[O-])s1`: the growth inhibition in test [1] was -29.6%; in test [2] it was -0.8%; in test [3] it was 1.8%; in test [4] it was -39%; in test [5] it was -6.9%; in test [6], -8.5%.
